Results on 15 compounds are retold here after PubChem BioAssay (Tox21).

Assay [1] can be described thus: qHTS assay to identify small molecule agonists of the hypoxia (HIF-1) signaling pathway - cell viability counter screen (AID 1224844; calls by dose curve; also: nearly all actives have a fitted effect of over 50% in size; also: potency is read from the fitted curve at half-maximal effect). A digest of the protocol:
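CellTiter-Glo luminescence read-out, 30 min RT, taken in the same wells as the beta-lactamase HRE reporter assay; HRE-bla ME-180 cells, 0.5% dialyzed FBS, 17 hr compound treatment at 37C, 5% CO2.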

Assay [2] is described as follows: qHTS assay to identify small molecule agonists of H2AX (AID 1224845; active = well fitted activation curve with a large enough effect in the signal ratio in the repeat runs, not every such curve was filed as active; the % refers to the signal ratio; also: potency is read from the fitted curve at half-maximal effect). A digest of the protocol:
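Phospho-H2AX Ser139 measured by HTRF (ex 320 nm; em 665 and 620 nm) after 24 hr antibody incubation. Compounds, 15 concentrations, 0.76% DMSO, were applied to CHO-K1 cells for 3hr at 37C before lysis.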
On the technique in general: In qHTS, concentration-response curves come from the screen itself.

Assay [3] in a line: qHTS assay to identify small molecule agonists of the hypoxia (HIF-1) signaling pathway (AID 1224846; active = well fitted activation curve with a large enough effect in the signal ratio in the repeat runs, not every such curve was filed as active; the % refers to the signal ratio). A digest of the protocol:
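Beta-lactamase FRET read-out (CCF4-AM substrate) from ME-180 cells carrying an HRE-driven bla reporter, after 17 hrs compound exposure at 37C/5% CO2. Cells were seeded at 2,000 per well in 0.5% dialyzed FBS medium and preincubated 5 hrs.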

Assay [4] in a line: qHTS assay to identify small molecule agonists of H2AX - cell viability counter screen (AID 1224847; calls by dose curve; also: nearly all actives have a fitted effect of over 30% in size; also: potency is read from the fitted curve at half-maximal effect). A digest of the protocol: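 Viability of CHO-K1 (wild type) cells after 3 hr compound exposure was measured by CellTiter-Glo luminescence.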
The nature of assay [5]: qHTS RealTime-Glo MT Cell Viability Assay in HepG2 cells - 24 hour (AID 1224867). Also: nearly all actives have a fitted effect of over 50% in size. The essentials:
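Tox21 10K library screened in qHTS format on HepG2 cells carrying RealTime-Glo reagents. Compounds were added after a 5 h preincubation, and the luminescent signal from continuous culture was measured repeatedly during 40 h treatment.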

Assay [6] can be described thus: qHTS RealTime-Glo MT Cell Viability Assay in HEK293 cells - 32 hour (AID 1224868). Also: nearly all actives have a fitted effect of over 50% in size. Also: potency is read from the fitted curve at half-maximal effect. The essentials: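 Luminescence generated by NanoLuc from substrate produced by living HEK293 cells served as the viability signal. Each value reflects the reading at its stated time point during continuous 40 h compound exposure at 37 C.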
Assay [7] can be described thus: A CellTox Green Cytotoxicity Assay to monitor cytotoxicity in HEK293 cells - 0 hour (AID 1224869). Also: nearly all actives have a fitted effect of over 50% in size. The essentials:
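Read-out: fluorescence of a cell-impermeant cyanine dye staining DNA of dead cells, proportional to cytotoxicity. HEK293, 600 cells/well with reagent, compound (23 nL DMSO) added after 5 h; reads at 0, 8, 16, 24, 32, 40 h.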

Assay [8] is described as follows: qHTS RealTime-Glo MT Cell Viability Assay in HepG2 cells - 40 hour (AID 1224870). Also: nearly all actives have a fitted effect of over 50% in size. Also: potency is read from the fitted curve at half-maximal effect. A digest of the protocol:
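Real-time viability: cells seeded at 600 per well together with NanoLuc and cell-permeant prosubstrate, compounds added after 5 h incubation. Luminescence tracked at 0, 8, 16, 24, 32 and 40 h of exposure.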

Assay [9] is described as follows: qHTS assay to identify small molecule agonists of the estrogen related receptor (ERR) signaling pathway from Tox21 library (AID 1224849; calls by dose curve; also: nearly all actives have a fitted effect of over 15% in size). The following applies: ERR reporter cell line, ONE-Glo luciferase, 18 h. The essentials: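 Luminescence readout (ONE-Glo, 30 min RT) after 18 h compound exposure at 37 C of NTP-supplied ERR reporter cells; cells were plated 6 h before compound addition by pin tool.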

A short description of assay [10]: qHTS assay to identify small molecule antagonists of the estrogen related receptor (ERR) signaling pathway from Tox21 library (AID 1224848). Also: nearly all actives have a fitted effect of over 50% in size. Also: potency is read from the fitted curve at half-maximal effect. The essentials: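 ERR cell line, 2,000 cells/well. 6 h settle, then compound (DMSO) added; 18 h at 37 C; ONE-Glo luminescence after 30 min RT.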

Structures are written as SMILES. Where “and” joins values, the source holds several entries; their conditions need not be identical. Equal entries are not always repeated. Inconclusive results are not listed. Where a structure was tested more than once in an assay, its records may differ in their call. Calls of active or inactive are those of the source. Unless noted, calls follow the shape of the dose curve; as a rule, active = well fitted curve in the direction sought with a large enough effect in the repeat runs; inconclusive = weak or mixed curves; inactive = no such curve, though single readings can be large; an effect the other way counts as inactive or inconclusive.
% is scaled to controls: 0 for no effect and ±100 for the full control effect.

For the compound `C[N+](C)(C)C`, the Potency entry in [1], in assay [2], in assay [4], in assay [5], in [6] and in assay [7] was “inactive” in each case. Also, the Potency result in [8] was “inactive”. Also, the compound was called inactive in assay [3].

On to `Nc1ccc([N+](=O)[O-])cc1N`, for which the Potency in [1] was 21.9 µM (active) and inactive. In addition, in assay [3], the result was inactive. In addition, the Potency entry in assay [4], in assay [5], in assay [6], in assay [7] and in assay [8] was “inactive” in each case. For the same compound, the activity change, positive = activation in assay [9] (at 92.4 µM (top of the series)) is -63% (inactive) and 34.6% (active).

Turning to `C[N+](C)(C)CC(=O)[O-]`, the Potency entry in assay [1], in [2], in assay [4], in assay [5], in [6] and in [7] was “inactive” throughout. Besides, the Potency result in [8] is “inactive”.

For `S=c1[nH]c2ccccc2[nH]1`, the Potency result in [1], in assay [4], in [10], in [5], in assay [6] and in assay [7] was “inactive” in each case. For the same compound, the Potency entry in assay [8] is “inactive”. In addition, in assay [3], the compound was called inactive. For the same compound, the activity change, positive = activation in assay [9] (at 92.4 µM (top of the series)) was -4.19% (inactive) and 0.256% (inactive).

Consider `CCOP(=O)(OCC)OCC`, for which the Potency entry in [1], in assay [4], in assay [5], in [6], in assay [7] and in [8] was “inactive” throughout. In assay [3], the call was inactive. In addition, in assay [9] (at 92.4 µM (top of the series)), the activity change, positive = activation was -7.79% (inactive) and 1.86% (inactive).

For the compound `N#Cc1nn(-c2c(Cl)cc(C(F)(F)F)cc2Cl)c(N)c1S(=O)C(F)(F)F` (stereo unspecified), the Potency entry in [1], in [7] and in assay [8] was “inactive” each time. Further, the outcome in assay [3] was inactive. Further, the Potency is 101 µM (active) in assay [4]; 5.48 µM (active) and 11.9 µM (active) in assay [10]; 22 µM (active) in [6]. For the same compound, the activity change, positive = activation is -52.7% (inactive) in assay [9] (at 42.5 µM (top of the series)) and -58.7% (inactive) in assay [9] (at 92.4 µM (top of the series)).

Take `COP(=O)(NC(C)=O)SC` (stereo unspecified): the Potency result in assay [1], in assay [2], in assay [4], in assay [5], in assay [6] and in [7] was “inactive” throughout. The Potency result in assay [8] was “inactive”. In [3], the compound was classed as inactive.

For `CCOP(=S)(OCC)OP(=S)(OCC)OCC`, the Potency entry in assay [1], in assay [4], in assay [10], in [5], in assay [6] and in assay [7] was “inactive” in each case. Besides, the Potency result in [8] was “inactive”. Further, in assay [3], the compound was classed as inactive. The activity change, positive = activation in assay [9] (at 92.4 µM (top of the series)) was -12.2% (inactive) and -0.199% (inactive).

As for `CCC[CH2][Sn]([Cl])([CH2]CCC)[CH2]CCC`, the Potency in assay [1] is 310 nM (active) and 1.1 µM (active); in assay [2], 358 nM (active) and 401 nM (active); in assay [4], 637 nM (active) and 713 nM (active); in assay [6], 347 nM (active) and 490 nM (active); in assay [8], 979 nM (active) and 347 nM (active). Moreover, in assay [7], the Potency result was “inactive”.

For `ClCC(Cl)CCl`, the Potency result in [1], in [4], in assay [10], in [5], in [6] and in [7] was “inactive” each time. Moreover, in assay [8], the Potency entry is “inactive”. Also, the compound was classed as inactive in [3]. Besides, the activity change, positive = activation in assay [9] (at 92.4 µM (top of the series)) was 8.78% (inactive) and 5.09% (inactive).

Consider `CCCCOCCOC(C)=O`, for which the Potency result in [1], in [4], in assay [5], in assay [6], in assay [7] and in [8] was “inactive” throughout. Also, the result in assay [3] was inactive. For the same compound, the activity change, positive = activation in assay [9] (at 92.4 µM (top of the series)) is 1.87% (inactive) and 10.2% (inactive).

With `Cl`, the Potency entry in assay [1], in assay [2], in assay [4], in assay [5], in [6] and in [7] was “inactive” each time. Besides, in assay [8], the Potency result was “inactive”. Further, the call in assay [3] was inactive.

As for `ClC(Cl)(Cl)c1ccccc1`, the Potency entry in assay [1], in assay [2], in [4], in assay [5], in assay [6] and in [7] was “inactive” in each case. The Potency entry in assay [8] was “inactive”. The compound was classed as inactive in [3].

`CC(C)=CC1C(C(=O)OCN2C(=O)C3=C(CCCC3)C2=O)C1(C)C` (stereo unspecified): the Potency entry in assay [1], in assay [2], in assay [6], in [7] and in assay [8] was “inactive” in each case. In addition, the result in assay [3] was inactive. Besides, the figures for the activity change, positive = activation in assay [9] (at 42.5 µM (top of the series)) and in assay [9] (at 92.4 µM (top of the series)) were -16.7% (inactive) and -22.5% (inactive), respectively.

With `Brc1ccc(Br)cc1`, the Potency result in assay [1], in assay [4], in [5], in assay [6], in assay [7] and in assay [8] was “inactive” throughout. In addition, the call in assay [3] was inactive. Further, the activity change, positive = activation in [9] (at 92.4 µM (top of the series)) was 7.62% (inactive) and 5.83% (inactive).
